About 79,000 compounds went through this panel and 15% of them were active in at least one assay; those are over-represented in the sample as a whole. The source made the active and inactive calls. Rule as the data show it: active = growth inhibition above about 70%; inactive = the rest.
Assays:
[1] = NCI Yeast Anticancer Drug Screen. Data for the rad50 strain (AID 155);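 also: 0% = growth of vehicle-only cultures of the same strain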; details: S. cerevisiae rad50 strain growth inhibition; at 50.0 µM; stronger effect = higher value
Outline: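 Cells are treated with compound, grown, and their growth is then scored against vehicle-only cultures of the same repair-deficient yeast strain.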

[2] = NCI Yeast Anticancer Drug Screen. Data for the mec2-1 strain (AID 157); details: S. cerevisiae mec2-1 strain, at 50.0 µM, stronger effect = higher value
Outline: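 Mutant yeast (mec2-1) grown with compound; growth inhibition relative to vehicle control reported.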

[3] = NCI Yeast Anticancer Drug Screen. Data for the sgs1 mgt1 strain (AID 161);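 also: 0% = growth of cultures given vehicle only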; details: S. cerevisiae sgs1 mgt1 strain, at 50.0 µM, stronger effect = higher value
Outline: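 Growth of a repair-deficient yeast mutant was monitored after compound treatment and expressed as inhibition relative to vehicle-treated cultures.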

[4] = NCI Yeast Anticancer Drug Screen. Data for the cln2 rad14 strain (AID 165);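 also: 0% = growth equal to vehicle treated cultures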; details: S. cerevisiae cln2 rad14 strain, at 50.0 µM, stronger effect = higher value
Outline: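 Readout is yeast growth inhibition versus vehicle-treated controls, using a strain with cln2 and rad14 alterations exposed to compound.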

[5] = NCI Yeast Anticancer Drug Screen. Data for the bub3 strain (AID 167); details: S. cerevisiae bub3 mutant strain, at 50.0 µM, stronger effect = higher value
Outline: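 Part of a panel of yeast mutants defective in DNA damage repair or cell cycle regulation. Each strain is grown with compound, and inhibition is calculated relative to solvent-treated cultures.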

[6] = NCI Yeast Anticancer Drug Screen. Data for the mlh1 rad18 strain (AID 175); details: S. cerevisiae mlh1 rad18 strain growth inhibition; at 50.0 µM; stronger effect = higher value
Outline: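 Genetically defined yeast (DNA repair-deficient) exposed to compounds; growth inhibition determined relative to vehicle.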

Measured: growth inhibition

Nc1nc(N)nc(COc2ccccc2Cl)n1
inactive: [1] 6.5% | [2] 8.5% | [3] 8.35% | [4] 9.4% | [5] 15.2% | [6] 13.2%

CCOc1ccc(Cc2ccc3c(c2)OCO3)cc1C
inactive: [1] -17.2% | [2] -13.3% | [3] -7.55% | [4] -13.2% | [5] -2.1% | [6] 2.2%

CCOC(=O)c1c[nH]c2c(=O)n(C)c(=O)[nH]c12
inactive: [1] 7.25% | [2] -7.75% | [3] 3.5% | [4] -28.8% | [5] 0.5% | [6] 24.1%

C=C(C)C(=O)NC(Cc1cnc[nH]1)C(=O)O (stereo not drawn)
inactive: [1] 8.2% | [2] 0.5% | [3] 16.1% | [4] 1.15% | [5] 15.2% | [6] 0.55%

CC(C)(C)c1ccc(N)cc1
inactive: [1] -37.7% | [2] -29.8% | [3] -10.9% | [4] -3.45% | [5] -2.65% | [6] -13.5%

O=C(O)c1cc2ccc(Cl)cc2c2cc(C(F)(F)F)ccc12
inactive: [1] 2.25% | [2] 27.8% | [3] 27.2% | [4] 50.9% | [5] 27.2% | [6] 53.7%

Oc1cc2c(c3c(O)c4ccccc4c(O)c13)=NC1CCCCC1N=2 (stereo not drawn)
inactive: [1] 6.25% | [2] 9.6% | [3] 20.6% | [4] 7.6% | [5] 15.3% | [6] 40%

CCOCC/C(=N\Nc1ccc([N+](=O)[O-])cc1[N+](=O)[O-])c1ccccc1
inactive: [1] 19.8% | [2] 5.85% | [3] 11.2% | [4] 19.6% | [5] 30% | [6] 9.55%

Cc1ccnc(N(C)CCN2CCCCC2)c1
inactive: [1] 2.75% | [2] 8.15% | [3] 7.3% | [4] -34.5% | [5] 12.4% | [6] -20.8%

CSc1ccc(NC(=O)Nc2cccc(C(C)=O)c2)cc1
inactive: [1] 2.15% | [2] 31.2% | [3] 10.3% | [4] -17.1% | [5] 43% | [6] 24.8%

CCC(Cc1ccco1)C(=O)NC(N)=O (stereo not drawn)
inactive: [1] -10.2% | [2] 4.4% | [3] -9.8% | [4] -9.1% | [5] 0.65% | [6] 11.3%

CCOC(=O)/C(=C\c1ccccc1)NC(=O)c1ccccc1
inactive: [1] 5.4% | [2] -2.75% | [3] -2.35% | [4] 7.3% | [5] 20% | [6] 4.85%

S=C(N/N=C1\CSCc2ccccc21)Nc1cc(Cl)ccc1Cl
inactive: [1] 11.9% | [2] -4.45% | [3] 6.05% | [4] 10.2% | [5] 23.9% | [6] 0.5%

Cc1cc2c3ccccc3n(C)c2c2c1C(=O)C=CC2=O
inactive: [1] 6.5% | [2] 20.4% | [3] 20.9% | [4] 3.1% | [5] -7.35% | [6] 55.8%

CC(=O)N[N+](C)(C)C
inactive: [1] -20% | [2] -39.2% | [3] 11.5% | [4] 4.05% | [5] 1.2% | [6] 7.9%

O=C(CCC(=O)OCCCl)OCCCl
inactive: [1] -3.4% | [2] -18.9% | [3] -5.6% | [4] -7.75% | [5] 9.05% | [6] -7.45%

C=CCC(O)CC=C
inactive: [1] -8% | [2] -47.5% | [3] 7.15% | [4] -6.5% | [5] 5.2% | [6] -1.7%

COc1ccc(C2c3cc4c(cc3OC(C)(OC)C2C)OCO4)cc1 (stereo not drawn)
inactive: [1] -33.5% | [2] -6.8% | [3] -3.25% | [4] -14.8% | [5] 19.8% | [6] 14.7%

O=C(Nc1ccccc1Cl)c1ccc(Cl)cc1
inactive: [1] 4.75% | [2] 14.9% | [3] 8.05% | [4] -16.2% | [5] 29.1% | [6] -4.75%

COc1cc2nccnc2c(N)c1OC
inactive: [1] 14.6% | [2] 7.65% | [3] 7.75% | [4] -1.7% | [5] -0.95% | [6] 19.9%

O=C(O)/C=C/c1ccc(O)c(O)c1
inactive: [1] 18.3% | [2] -7.15% | [3] 0.5% | [4] 9.9% | [5] 7.25% | [6] 7.65%

CC(=O)N=Cc1ccccc1O
inactive: [1] -27.8% | [2] -16% | [3] -50.2% | [4] -77.7% | [5] -34.5% | [6] -20.7%

CC(=O)Nc1ccccc1NOC(=O)c1ccccc1NC(C)=O
inactive: [1] -3.1% | [2] -8.9% | [3] 4.45% | [4] 32.7% | [5] 25.1% | [6] 18.1%

COc1ccc2c(c1)CCc1cc(OC)ccc1/[N+]([O-])=[N+]\2[O-]
inactive: [1] -1.2% | [2] 1.25% | [3] 6.8% | [4] -70.8% | [5] -5.1% | [6] 14.8%

COc1ccc2oc3c(ccc[n+]3C)c(=O)c2c1
inactive: [1] -22.9% | [2] -14.7% | [3] -12.1% | [4] 10.9% | [5] -2.9% | [6] -16.9%

CCOC(=O)C(C)Oc1ccc(Cl)cc1 (stereo not drawn)
inactive: [1] -7.85% | [2] -14.9% | [3] -13.1% | [4] -44.1% | [5] -6.3% | [6] 1.8%

COc1cc(C(O)C2(c3ccc(O)c(OC)c3)NC(=O)NC2=O)ccc1O (stereo not drawn)
inactive: [1] -22.2% | [2] 16.3% | [3] -9.35% | [4] -16.9% | [5] 35.2% | [6] -14.3%

O=C(c1nc2ccccc2[nH]1)N1CCN(c2ccccc2)CC1
inactive: [1] 2.95% | [2] -1.55% | [3] -9% | [4] 5.55% | [5] 1.35% | [6] 7.3%

CCCCOC(=O)c1c2nc3c(C(=O)OCCCC)ccc(C)c3oc-2c(C)c(=O)c1NC(C)=O
inactive: [1] 19.4% | [2] 5.1% | [3] 6.95% | [4] 4.9% | [5] -5.3% | [6] 5.2%

COCC1OC(n2cc(C)c(=O)n(C)c2=O)CC1OC (stereo not drawn)
inactive: [1] 1.2% | [2] 7.2% | [3] 19.9% | [4] -7.15% | [5] 24.4% | [6] 8%

CCc1ccc2[nH]c(C(=O)O)cc2c1
inactive: [1] -15.4% | [2] -18.4% | [3] -1.75% | [4] -11.8% | [5] -21.6% | [6] 4.45%

Cc1cc(C)c(C#N)c(SC(C(=O)NC(C)(C)C)c2ccccc2)n1 (stereo not drawn)
inactive: [1] 2.25% | [2] -16.8% | [3] 8.75% | [4] 18% | [5] -8.15% | [6] -14.3%

Nc1nc(N)c2[nH]cnc2n1 (tested in a mixture with another compound)
inactive: [1] -25.5% | [2] -17.1% | [3] -31.6% | [4] 11.3% | [5] -41.6% | [6] -12%

CC(=O)c1cc2c(cc1C)CCCC2(C)C
inactive: [1] 0.95% | [2] -3.8% | [3] -2.4% | [4] -1.5% | [5] 4.4% | [6] 1.35%

CNC(=O)OCc1c(COC(=O)NC)c(-c2ccc(SC)cc2)n(C)c1C
inactive: [1] 24.9% | [2] 8.4% | [3] 47.4% | [4] 0.1% | [5] 2.6% | [6] 49.7%

CC(C)CC1NC(=O)C(C(C)C)NC(=O)CC(C)COC(=O)C(CC(C)C)N(C)C(=O)C(C(C)C)NC(=O)C(C(C)C)OC1=O (stereo not drawn)
inactive: [1] -8.2% | [2] -3.7% | [3] 7.55% | [4] 7.95% | [5] 8.1% | [6] 14.3%

COc1cc([C@@H]2c3cc4c(cc3[C@H](OC3OC5COC(C(C)C)OC5C(O)C3O)C3COC(=O)[C@@H]32)OCO4)cc(OC)c1OC (stereo partly drawn)
inactive: [1] 11.6% | [2] 46.7% | [3] 31% | [4] 3.2% | [5] 9.25% | [6] -41.8%

CCCCCc1cc[n+](CC(=O)c2ccccc2)cc1
inactive: [1] 4.45% | [2] 0.7% | [3] -12.1% | [4] -62.7% | [5] -10.4% | [6] 12.8%
